# Rows were chosen to be rich in hits. Some 27% of all compounds tested hit in one or more screens of this group.
# sEH activator = activators of human soluble epoxide hydrolase | AID 717 | actives 0.04% (n = 91,000) | purified human sEH enzymatic activity, activator screen | P34913 | activation, % at 2 µM; in the data active = activation above about 37%
# CYP2C9 activ = activators of human CYP2C9; P11712; recombinant CYP2C9, luciferin-H conversion, luminescence; stronger effect = higher value; factor 1 = untreated enzyme, 0 = blocked; activation factor at 5 µM; actives 1.4% (n = 96,000);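 active = activation factor of 2 or more for CYP2C9 at a 5 µM dose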;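 also: 0 = sulfaphenazole-blocked wells and 1 = vehicle-only wells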
# CYP2C19 inh = blocks human cytochrome P450 2C19; actives 21% (n = 96,000); CYP2C19 Supersomes, luciferin-H EGE luminescence, 30 min; AID 778; P33261; inhibition, % at 5 µM;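 active = CYP2C19 inhibition above a set limit at 5 µM in the primary screen, cut at about 50% in these data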;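 also: plate controls were negative control wells for no effect and 2.5 mM tranylcypromine positive control for full effect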
# Target sequence (P33261 whole entry, looked up): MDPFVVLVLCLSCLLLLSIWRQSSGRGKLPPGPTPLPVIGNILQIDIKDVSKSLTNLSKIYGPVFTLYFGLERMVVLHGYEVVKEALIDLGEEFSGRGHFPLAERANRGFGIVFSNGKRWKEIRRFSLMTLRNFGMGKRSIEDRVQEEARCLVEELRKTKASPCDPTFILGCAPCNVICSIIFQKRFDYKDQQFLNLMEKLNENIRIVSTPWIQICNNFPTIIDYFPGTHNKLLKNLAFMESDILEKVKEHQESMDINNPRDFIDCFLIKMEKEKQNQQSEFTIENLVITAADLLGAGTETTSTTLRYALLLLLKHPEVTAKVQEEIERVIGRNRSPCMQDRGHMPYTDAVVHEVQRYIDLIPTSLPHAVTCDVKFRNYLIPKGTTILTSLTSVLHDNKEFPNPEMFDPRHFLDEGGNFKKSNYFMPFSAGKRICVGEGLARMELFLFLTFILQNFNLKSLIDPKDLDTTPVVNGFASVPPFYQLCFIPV
# CYP2C19 act = cytochrome P450 2C19 (human) activation; P33261; recombinant CYP2C19, luciferin-H EGE luminescence; stronger effect = higher value; 0 = fully inhibited enzyme, 1 = untreated enzyme; activation factor at 5 µM; 96,000 tested, under 10 active;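 active = activation factor of at least 2 at 5 µM in the primary screen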;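 also: 0 = wells with 2.5 mM tranylcypromine and 1 = vehicle-only wells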
# sEH inh = inhibitors of human soluble epoxide hydrolase; P34913; recombinant human sEH enzymatic activity assay; inhibition, % at 2 µM; actives 0.34% (n = 91,000); in the data active = inhibition above about 80%
# CYP2C9 inhib = blocks human cytochrome P450 2C9; CYP2C9 Supersomes, luciferin-H conversion, luminescence; inhibition, % at 5 µM; actives 20% (n = 96,000);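 active = blocking of liver enzyme CYP2C9 beyond about 50% at 5 µM, limit read from the data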
# * hit, by the source's call; · = not tested or not shown.
SMILES,sEH activator,CYP2C9 activ,CYP2C19 inh,CYP2C19 act,sEH inh,CYP2C9 inhib
COc1ccc(NC(=O)COC(=O)c2c(-c3ccccc3)noc2C)cc1,·,0.7,53*,0.5,·,27
COc1ccc(NS(=O)(=O)c2cccc(C(=O)O)c2)cc1,-9,1.2,19,0.8,11,-20
O=C(NC1CCCC1)C(c1ccccc1)N(C(=O)c1ccco1)C1CCCC1 (stereo unspecified),2,·,·,·,-4,·
CC1CCN(S(=O)(=O)c2ccc(NC(=O)CN3CCN(c4ccccc4)CC3)cc2)CC1,-11,1,-14,1.1,9,-2
CCC(CC)c1nnc(NC(=O)c2c(C)nn(Cc3ccccc3Cl)c2C)s1,-12,0.5,19,0.8,16,52*
COc1ccc(Cn2c(=O)n(Cc3ccco3)c(=N)c3c4c(sc32)COC(C)(C)C4)cc1,·,0.1,61*,0.4,·,91*
O=C(C1CC1)N1CCN(C(c2ccccc2)c2ccccc2)CC1,-7,0.3,93*,0.1,5,69*
COc1ccc(NC(=O)C(=O)NCc2ccncc2)c(OC)c1,15,0.3,57*,0.4,-18,70*
Cc1ccc(-c2cc(C(=O)N3CCCc4ccccc43)c3ccccc3n2)cc1,-2,0.1,71*,0.3,0,93*
Cc1onc(-c2ccccc2)c1C(=O)Nc1nnc(-c2ccncc2)s1,-1,0,61*,0.4,1,99*
O=C(CCN1C(=O)c2ccccc2C1=O)Nc1ccc2c(c1)OCCO2,11,0.9,6,0.9,-7,12
Clc1ccccc1-c1nn2c(COc3ccccc3)nnc2s1,1,0.2,95*,0.1,2,82*
COc1cccc(C(=O)N2CCN(S(C)(=O)=O)CC2)c1,-6,0.9,28,0.7,4,9
COc1cccc2cc(C(=O)N3CCc4ccccc4C3)c(=O)oc12,·,2*,27,0.7,·,-97
CCC(C)N(NC(C)=O)c1nc(Cl)nc(NC(C)C)n1 (stereo unspecified),2,1,-5,1,-1,2
Cc1ccccc1NS(=O)(=O)c1cc(C(=O)Nc2ccccc2-c2ccccc2)ccc1Cl,-14,0.2,36,0.6,14,84*
O=CNC(=O)c1ccccc1C(=O)O,4,1.2,-9,1.1,-1,-17
CC(C)NC(=O)N(O)C1N(Cc2ccc3c(c2)OCO3)C(=S)SC1(C)C (stereo unspecified),10,0.1,98*,0,-12,94*
CCC(C(=O)NCc1ccccc1OC)n1nc(C)n2c(cc3occc32)c1=O (stereo unspecified),-6,0.4,56*,0.4,4,63*
CC(CCc1ccccc1)NC(=O)C1CCN(S(=O)(=O)N2CCCCC2)CC1 (stereo unspecified),·,0.8,11,0.9,·,23
Cc1cc(C)nc(N2CCC(C(=O)Nc3ccc4c(c3)CCC4)CC2)n1,-44,1.1,3,1,45,-9
O=C(NC1CCCCC1)C(c1ccc2ncccc2c1)N(Cc1ccco1)C(=O)c1ccc2c(c1)OCCO2 (stereo unspecified),2,0.3,70*,0.3,-3,70*
CCNc1nc(NCC)nc(N2CC(=O)N(CC(=O)OCC)C2=N)n1,7,·,·,·,-4,·
O=c1cc2c(nn1Cc1ccccc1Cl)-c1ccccc1CC2,4,0.1,95*,0,-4,94*
Cc1c(C2N3CC4(C)CN2CC(C)(C3)C4=O)c2ccccc2n1C (stereo unspecified),·,1.2,21,0.8,·,-18
SMILES,sEH activator,CYP2C9 activ,CYP2C19 inh,CYP2C19 act,sEH inh,CYP2C9 inhib
Cc1ccc(NS(=O)(=O)c2cccc(C(=O)n3ncc(C#N)c3N)c2)c(C)c1,·,0.5,27,0.7,·,51*
O=S(=O)(NCc1cc(-c2ccccc2Cl)no1)c1ccc(Cl)cc1,2,1.9,93*,0.1,0,-87
O=C(/C=C/c1ccccc1)Nc1ncn[nH]1,-5,0.9,17,0.8,6,12
Cc1ccc(C)c(N2CCN(CCCNC(=O)Cn3cc4c(n3)CCCCC4)CC2)c1,·,1,28,0.7,·,0
COC(=O)CNC(=O)c1nn(-c2cccc(OC)c2)c(=O)c2ccccc12,·,0.8,3,1,·,16
Cc1ccc(CN(C#N)c2nc(C)cc(C)n2)cc1,4,1.5,44,0.6,-5,-52
COc1cc(-c2nc(S(=O)(=O)c3ccc(Cl)cc3)c(N3CCOCC3)o2)cc(OC)c1OC,20,0.4,22,0.8,-15,62*
COc1ccc(OC)c(C2C(C(=O)Nc3nc4ccccc4s3)=C(C)NC3=C2C(=O)CCC3)c1 (stereo unspecified),8,0.3,64*,0.4,-6,74*
O=C(CC(Nc1ccccc1Cl)C(=O)OCC(=O)c1cccs1)c1ccccc1 (stereo unspecified),14,0.4,65*,0.3,-14,62*
Cc1nnc(SCC(=O)NC(C)c2ccccc2)[nH]c1=O (stereo unspecified),·,1,-3,1,·,4
O=C1C=C(O)CC(c2cccs2)C1 (stereo unspecified),3,1.3,-10,1.1,-7,-29
Cc1nc2ccccc2c2nc3ccccc3n12,-9,0.4,40,0.6,8,58*
CCn1c2ccccc2c2nnc(SCc3ccc(C(=O)OC)o3)nc21,·,0.8,48,0.5,·,22
Cc1cccc(NC(=O)N2CCN(Cc3ccccc3)CC2)c1,-6,·,·,·,8,·
CCCC(=O)Nc1sc2c(c1C#N)CCCC2,4,0.5,44,0.6,-4,50*
CCOc1ccccc1NC(=S)/C(=C(\[O-])c1ccc2c(c1)OCCO2)[n+]1ccc(CC)cc1,-3,0.4,59*,0.4,4,62*
CCC(C)NCCOCCSc1ccc(Cl)cc1 (stereo unspecified),-9,0.8,33,0.7,8,18
CC1CCN(C(=O)CSc2nc3ccccc3s2)CC1,-2,0.4,57*,0.4,2,63*
O=C(COC(=O)CSCC(=O)N1CCCCC1)NCc1ccc(F)cc1,-18,1,51*,0.5,17,4
O=C(NCc1ccccc1)C1COc2ccccc2O1 (stereo unspecified),1,·,·,·,4,·
CC(C)(C)n1nnnc1C(c1ccncc1)N(Cc1ccccc1)Cc1ccco1 (stereo unspecified),11,0.1,74*,0.3,-9,87*
Cc1nc(C)c(C(=O)N/N=C/c2cn(C)c3ccccc23)s1,-6,1.2,53*,0.5,7,-24
O=S(=O)(/N=C/c1c(O)ccc2ccccc12)c1cccs1,6,0.8,15,0.8,-7,17
